# CF NFkB inh: blocks PAF-induced NF-kB reporter in cystic fibrosis cells; KKLEB NF-kB-GFP reporter, GFP fluorescence overnight; inhibition, % at 5 µM; actives 0.86% (n = 360,000);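 active = at least 50% inhibition at 5 µM, scaled per plate between neutral and stimulator controls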;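 also: PAF is a Pseudomonas aeruginosa culture filtrate used as stimulus; plate controls were PAF-stimulated DMSO wells for no effect and unstimulated DMSO wells for full effect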
# MITF TRPM1 inh: reduces MITF-dependent TRPM1 promoter luciferase signal | inhibition, % at 12.5 µM | actives 0.83% (n = 330,000) | SK-MEL-5 TRPM1 promoter luciferase, 24 h;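 active = mean inhibition across replicates of 60% or more, whatever share of single replicates reaches that level; inconclusive = some that reach 60%, reason not given; inactive = mean inhibition across replicates below 60%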
# Shn3 inh set2: inhibitors of Schnurri-3 3'UTR reporter in osteoblasts; inhibition, % at 12.5 µM; actives 0.52% (n = 360,000); Clone20 osteoblast Shn3 3'UTR firefly luciferase, 24 h; AID 588674;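 active = mean inhibition of at least 75% with every replicate also reaching 75%; inconclusive = mean inhibition at least 75% but some replicate below; inactive = mean inhibition below 75%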;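 also: 0% = median of neutral control wells and 100% = pilot-screen positive control compound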
# Peg3 prom inh: inhibitors of Peg3 promoter. inhibition, % at 20 µM. actives 1.7% (n = 360,000). HeLa PEG-Prom luciferase reporter, luminescence, overnight;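 active = inhibition of at least 50% at 20 µM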
# HIF-2a block: HIF-2a inhibition. 786-0 RCC cells HIF-2a reporter, luciferase luminescence, overnight. inhibition, % at 18.8 µM. actives 0.72% (n = 360,000);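 active = inhibition of the luminescence signal of 40% or more relative to plate controls, in a single-dose primary screen at 18.75 µM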
# KKLEB cytotox: reduces viability of KKLEB cystic fibrosis airway cells | KKLEB CF airway cells viability, ATPlite luminescence, overnight; stronger effect = lower value; cells stimulated with P. aeruginosa culture filtrate | activity change (cytotoxicity), % at 5 µM | actives 0.36% (n = 360,000) | AID 602141;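 active = corrected activity change at or below -50% at 5 µM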
# * hit, by the source's call; ? = inconclusive; / = no result given. Only some compounds are listed: those with a hit (about 2.8% of all), similar ones and a draw of the others.
SMILES,CF NFkB inh,MITF TRPM1 inh,Shn3 inh set2,Peg3 prom inh,HIF-2a block,KKLEB cytotox
O=C(N/N=C/c1ccco1)C1CC1c1ccccc1 (configuration not stated),-3.8,-0.7,-17.4,-19.0,-1.3,-6.2
O=C(CCN1C(=O)/C(=C/c2ccccc2)SC1=S)Nc1ccccn1,-1.9,-3.6,-3.6,19.8,7.7,11.8
CN1CCN(Cc2cc(COCc3ccccc3)c3cccnc3c2O)CC1,8.9,79.2*,74.2,40.7,11.3,5.3
O=C(Nc1ccc(NC(=O)c2ccc3c(c2)OCCO3)cc1)c1ccccc1,5.4,0.2,2.7,99.8*,-32.6,-3.5
O=C(NCC1CC1)c1ccc2c(c1)S(=O)(=O)c1cc(Cl)ccc1C2=O,6.2,-3.4,-7.4,-4.2,-0.6,-6.5
N#C/C(=N\Nc1ccc(Cl)cc1)C(=O)c1ccccc1,29.2,2.6,8.2,-22.3,-167.3,-35.0
Clc1ccc2c(NCCNC3CCCCC3)ccnc2c1,12.0,94.9*,44.7,83.6*,-35.8,-16.9
COc1cccc(NC(=O)CSc2nnc(-c3cc(C)n(-c4ccccc4)c3C)o2)c1,-6.5,16.7,34.1,-76.9,41.8*,-0.7
COc1cccc(/C=C2\SC(=S)N(CCCC(=O)N(CCO)c3ccccc3)C2=O)c1,13.0,11.3,-9.7,79.1*,85.6*,0.9
O=C(COC(=O)/C=C/c1ccccc1)NNC(=O)c1ccccc1F,7.4,-0.7,-36.4,-32.4,-40.6,7.8
CC(=O)c1cccc(OCC(=O)NC2CCCCCC2)c1,25.6,-33.2,-5.9,-96.7,-63.8,-10.0
O=C(NCCN1CCN(c2ccccc2)CC1)c1ccc2c(c1)[nH]c(=S)n1c3ccccc3nc21,12.7,3.7,5.8,50.4*,27.2,0.4
COc1ccc(O)c(/C=N/Nc2nc(Nc3ccccc3)nc(-n3nc(C)cc3C)n2)c1,73.5*,-9.2,64.8,22.4,-156.3,6.2
Cn1nnnc1Sc1ncnc2scc(-c3ccccc3)c12,38.0,36.1,7.7,49.2,59.6*,-24.5
COc1cccc(NC(=O)N2CCC(NC(=O)C(Cc3ccccc3F)NC(C)=O)CC2)c1 (configuration not stated),0.1,4.8,-1.0,11.3,17.1,-3.1
COc1cc(/C=N/NS(=O)(=O)c2ccc(C)cc2)ccc1OCc1ccc(C(=O)O)cc1,10.8,72.3*,25.1,-20.1,32.2,-15.5
CC[n+]1c(/C=C/c2c[nH]c3ccccc23)ccc2cc(C)ccc21,/,74.5*,/,/,/,/
Cc1cc2nc(-c3ccc(SCC(=O)Nc4ccc5c(c4)OCCO5)nc3)[nH]c2cc1C,-37.2,-64.7,-42.8,-137.6,-253.8,-53.6*
C(=N\Nc1nncc2ccccc12)/c1ccccn1,66.4*,48.1,67.6,19.5,-45.3,-28.8
C[C@@H]1CN([C@H](C)CO)C(=O)CCCn2cc(nn2)CO[C@H]1CN(C)C(=O)Nc1ccc(C(C)(C)C)cc1,-5.2,/,-4.0,-6.0,4.5,4.4
COc1ccc(NC(=O)CSc2n[nH]c(CNc3cccc(C)c3)n2)cc1,-11.5,-5.4,4.1,-8.5,-15.3,2.7
Oc1ccc(/C=N/Nc2nc(N3CCCC3)nc(N3CCCC3)n2)cc1O,-32.4,21.2,92.6*,10.1,5.9,15.0
COc1cc(OC)c(OC)cc1/C=C1\CC(C)C/C(=C\c2cc(OC)c(OC)cc2OC)C1=O (configuration not stated),22.5,51.2,93.6*,57.9*,28.9,8.7
O=C(Cn1nnc(-c2ccccc2)n1)N/N=C/c1cc([N+](=O)[O-])c(Cl)cc1Cl,-12.9,11.7,-8.0,50.1*,25.6,6.8
O=C(Nc1ccc(S(=O)(=O)NC2=NCCCCC2)cc1)c1ccc(Cl)c([N+](=O)[O-])c1,0.5,18.0,8.5,-3.2,0.9,-2.6
SMILES,CF NFkB inh,MITF TRPM1 inh,Shn3 inh set2,Peg3 prom inh,HIF-2a block,KKLEB cytotox
Cn1nccc1C(=O)N/N=C/c1c(O)ccc2ccccc12,-30.2,72.0*,94.2*,25.4,-75.3,-7.1
CNC(=O)C[C@H]1C(=O)N(CCc2ccccc2)C[C@@H]1c1ccc(OC)cc1,-31.8,/,-12.8,-2.5,-3.5,15.1
CC(=O)c1ccc(N2CCN(S(=O)(=O)c3ccc4c(c3)CC(C)N4C(=O)C3CC3)CC2)cc1 (configuration not stated),16.7,27.6,88.1*,-12.7,8.3,-23.4
O=C(NCCCN1CCOCC1)c1ccc(/C=C2\Oc3ccccc3N(Cc3ccccc3F)C2=O)cc1,19.6,-20.4,-18.0,11.0,1.7,0.0
Cc1cccc(N2CCN(CCCNC(=O)C3CCCN(c4ncnc5c4nc4n5CCCCC4)C3)CC2C)c1 (configuration not stated),-3.6,36.9,55.2,60.0*,11.9,10.8
CCOC(=O)CSc1nnc(-c2c[nH]c3ccccc23)o1,-10.6,-0.1,-9.1,-5.4,26.5,-13.6
COc1ccc(S(=O)(=O)N2CCC(C(=O)NC3CC3)CC2)cc1OC,-6.9,-8.4,-14.3,12.3,0.2,-5.1
O=c1cc(N=Nc2ccc(Cl)cc2)[nH]c(=O)[nH]1,68.4*,-0.4,65.5,110.7*,13.8,-7.4
CCCCn1nnnc1C(c1ccccc1)N1CCN(c2ccccn2)CC1 (configuration not stated),/,/,/,/,-5.7,/
COc1cccc(Oc2ccc(S(=O)(=O)N3CCCC3)cc2[N+](=O)[O-])c1,0.9,5.9,11.5,15.2,5.0,4.5
Cc1cc(C)c(C)c(S(=O)(=O)N2CCN(c3ccccn3)CC2)c1C,-7.5,2.2,4.2,20.9,13.0,-2.4
CN(C)CCCN(C(=O)c1ccc(Cl)s1)c1nc2cc3c(cc2s1)OCO3,2.9,82.8*,-28.9,-28.4,-37.1,4.0
COC(=O)CCN(c1ccccc1)S(=O)(=O)c1cc(-c2cc(C)no2)ccc1C,2.2,1.3,8.6,19.4,15.9,-3.1
O=C(CCCc1ccccc1)c1ccc2c(c1)OCCO2,-9.9,77.4*,52.1,87.2*,66.5*,-56.9*
COc1cc(OC)cc(C(=O)NNC(=O)CN2C(=O)NC(C)(c3ccccc3)C2=O)c1 (configuration not stated),20.2,8.2,-17.9,5.4,2.5,-6.8
O=C(Nc1ccc2c(c1)OCCO2)C1c2ccccc2OCC(=O)N1CC(F)(F)F (configuration not stated),/,/,/,/,-3.7,/
O=C(c1cc(COc2ccc3c(c2)CCCC3)on1)N1CCCC1,-15.2,-112.9,-40.5,-372.6,-229.8,14.0
COc1ccc(-n2c(O)c(C=Nc3ccccc3)c3ccccc3c2=O)cc1,46.8,-17.8,5.4,47.0,0.1,-51.7*
CC(C(=O)Nc1ccc(O)cc1C(=O)O)N1C(=O)/C(=C\c2cccs2)SC1=S (configuration not stated),-23.1,-0.9,-2.3,-10.1,-2.1,1.0
CCC[C@@H](CN[C@@H](CNC)[C@H](C)CC)NCC1CCC(C(C)(C)C)CC1 (some centres not stated),9.1,99.7*,80.0,102.1*,-3.1,-30.5
Cc1cc(/C=C\c2ccc3cc(N(C)C)ccc3[n+]2C)c(C)n1-c1ccccc1,-36.8,100.8*,95.0*,64.0*,27.6,-13.9
